From PubChem BioAssay AID485270 (The Scripps Research Institute Molecular Screening Center, 2010)
In all, about 330,000 compounds went through this assay and about 5,800 (1.8%) were called active. Shown is part of a subset that was picked to be rich in actives. A number with no mark means an inactive call. Rule as the data show it: active = inhibition mostly above about 38% (no sharp cut-off); inactive = mostly below about 40%.

The compounds below were run against Orexin/Hypocretin receptor type 1 (Homo sapiens) (UniProt O43613) (assay: antagonists of human orexin 1 receptor (OX1R) (AID 485270;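 also: 0% = agonist challenge alone and 100% = reference antagonist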)). Conditions: OX1R-expressing cells, FRET antagonist read-out; at 6.6 µM; active compounds read high.
Orexin/Hypocretin receptor type 1 (Homo sapiens), sequence (O43613 whole entry, looked up): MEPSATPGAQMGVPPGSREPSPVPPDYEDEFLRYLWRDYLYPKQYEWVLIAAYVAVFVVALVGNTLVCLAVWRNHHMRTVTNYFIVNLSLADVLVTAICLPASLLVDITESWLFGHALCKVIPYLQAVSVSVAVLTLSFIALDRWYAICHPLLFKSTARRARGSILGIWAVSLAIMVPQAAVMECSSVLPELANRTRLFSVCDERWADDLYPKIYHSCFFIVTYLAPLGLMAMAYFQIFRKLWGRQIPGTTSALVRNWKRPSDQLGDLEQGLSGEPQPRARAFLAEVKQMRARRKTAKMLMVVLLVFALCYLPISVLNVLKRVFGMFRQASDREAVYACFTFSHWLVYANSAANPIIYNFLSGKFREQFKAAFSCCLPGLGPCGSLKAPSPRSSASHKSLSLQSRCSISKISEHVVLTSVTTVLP

Row | Compound | inhibition
1 | CNC[C@H]1Oc2c(NC(=O)C3CCCCC3)cccc2C(=O)N([C@H](C)CO)C[C@@H]1C | 6.17%
2 | Cc1ccc(C)c(NC(=O)CN(C)C(=O)COc2ccc3ccccc3c2)c1 | 19.9%
3 | C/C(N)=C(/C#N)C(=O)COC(=O)c1cc(-c2ccc(C)cc2)nc2ccccc12 | 86.7% (active)
4 | CC1(C(=O)N/N=C/c2cc3c(cc2Br)OCO3)CC1(Br)Br (configuration not stated) | 26.7%
5 | N#C/C(=C\c1ccc(-c2cccc([N+](=O)[O-])c2)o1)C(=O)NCCN1CCOCC1 | 43.6%
6 | Cc1ccc(S(=O)(=O)NC2CCCCCC2)cc1 | 10.9%
7 | COc1cc(OC)c(NC(=O)c2ccc(Br)o2)cc1Cl | 81.8% (active)
8 | N#C/C(=C1\CCCN1)c1nc(-c2ccccc2)cs1 | 84.1% (active)
9 | O=C(NCCc1ccc(F)cc1)c1ccc2nccnc2c1 | 9.11%
10 | O=C(CN1C(=O)S/C(=C\c2ccccc2F)C1=O)NCCCn1ccnc1 | 20.4%
11 | Cc1noc(C)c1C(=O)OC(C)C(=O)Nc1ccc2c(c1)OCO2 (configuration not stated) | 6.68%
12 | Cc1ccc(OCC(=O)Nc2ccccc2C(=O)NC2CC2)cc1 | 7.7%
13 | CC(=O)Oc1ccc2c(c1)C(=O)c1ccccc1C2=O | 30.9% (active)
14 | COc1cccc(CNC(C)C(=O)Nc2ccc(S(=O)(=O)N3CCCC3)cc2)c1 (configuration not stated) | 2.03%
15 | C[C@H](CO)N1C[C@H](C)[C@@H](CN(C)S(=O)(=O)c2ccc(F)cc2)Oc2c(NC(=O)Nc3ccccc3)cccc2C1=O | 3.72%
16 | COc1cccc(CC2(CO)CCCN(Cc3nc(-c4cccs4)oc3C)C2)c1 (configuration not stated) | 45% (active)
17 | Nc1c(-c2ccc(F)cc2)cnc2ncnn12 | 7.26%
18 | Cc1cccc(N2O[C@H]3C=CC2CCCC3)n1 | 3.41%
19 | NCC(=O)c1cccc2ccc[n+]([O-])c12 | 10.5%
20 | COc1cc(/C=C/C(=O)Nc2ccc(OC)c(S(=O)(=O)N3CCOCC3)c2)ccc1OCC#N | 6.14%
21 | CC(=O)N1Cc2ccccc2CC1C(=O)O (configuration not stated) | 2.65%

Row | Compound | inhibition
22 | O=C(CSc1nnc(-c2c[nH]c3ccccc23)o1)c1ccccc1 | 29.7%
23 | O=C1c2ccccc2[C@@H]2C[C@@H](O)[C@H](Nc3ccccc3Cl)CCN12 | 7.11%
24 | COc1cc2c(-c3ccc4c(c3)OCO4)c(-c3ccsc3)oc(=O)c2cc1OC | 16.2%
25 | Cc1nc(-c2ccc([N+](=O)[O-])cc2)c(-c2ccccc2)o1 | 5.07%
26 | O=C(COC(=O)C1CCCO1)Nc1nc(-c2ccc(F)cc2)cs1 (configuration not stated) | 5.35%
27 | Cc1cccc(NC(=O)c2ccc3c(=O)n(CC4CCCO4)c(=S)[nH]c3c2)c1 (configuration not stated) | 17.1%
28 | O=C(Nc1ccccc1F)c1ccc2c(c1)OCO2 | 0.6%
29 | O=C(/C=C/c1ccc([N+](=O)[O-])o1)NNC(=O)c1ccc(F)cc1 | 57.8% (active)
30 | C[C@]12c3[nH]c4ccc(Cl)cc4c3CCN1C(=O)[C@@H](CC(=O)NCCCn1ccnc1)C[C@@H]2C(=O)N1CCOCC1 | 14.5%
31 | O=C(CN1C(=O)c2cccc3cccc1c23)Nc1ccccc1 | 26.3%
32 | COc1ccc(S(=O)(=O)N2CCN(CC(=O)N3CCOCC3)CC2)cc1OC | 7.86%
33 | CN(C(=O)c1cccc(NC(=O)C2CCN(C(=O)OC(C)(C)C)CC2)c1)C1CCC1 | 5.08%
34 | CC(C)(C)c1cc(C(=O)N/N=C/c2ccc([N+](=O)[O-])s2)n[nH]1 | 56.3% (active)
35 | CC(=O)N(C1=C(Cl)C(=O)c2ccccc2C1=O)c1ccc(C(=O)O)cc1 | 39.2% (active)
36 | O=C(/C=C/c1ccco1)Nc1cccc(-c2nc3ccccc3[nH]2)c1 | 86.8% (active)
37 | CN1CCN(c2ccc(S(=O)(=O)Nc3ccccc3)cc2[N+](=O)[O-])CC1 | 27.9%
38 | COc1ccc(S(=O)(=O)N2CCN(c3cnccn3)CC2)cc1 | 16.4%
39 | CC(=O)OCCC(C)C | 3.23%
40 | CCCSc1ccc([C@H]2N[C@@](Cc3ccccc3)(C(=O)OC)[C@H]3C(=O)N(C)C(=O)[C@@H]23)cc1 | 8.14%
41 | CC(=O)C(CC(=O)N1CCCC1)C(=O)Nc1ccc(Cl)cc1 (configuration not stated) | -2.02%
42 | CC(C)(C)OC(=O)C[C@@H]1C/C=C\C[C@@H](CC(=O)N(CCO)Cc2ccccc2)C(=O)N[C@H](Cc2ccccc2)COC1=O | 13.4%

Row | Compound | inhibition
43 | CN1CCN(C(=O)c2ccc(-c3ccc(Br)cc3)o2)CC1 | 8.86%
44 | CC(=O)c1ccc(NC(=O)Nc2ccc([N+](=O)[O-])cc2C)cc1 | 26%
45 | Cc1ccc(C)c(N2CCN(C(=O)CCc3nc(-c4cccc(C(F)(F)F)c4)no3)CC2)c1 | 5.16%
46 | Cc1cc(C(=O)OCC(=O)N2C(C)CCCC2C)c2ccccc2n1 (configuration not stated) | 10.9%
47 | COc1cccc(CC(=O)OCC(=O)NCc2ccc3c(c2)OCO3)c1 | 4.94%
48 | O=C(Cc1c(F)cccc1Cl)Nc1ncc([N+](=O)[O-])s1 | 43.1% (active)
49 | CC(Sc1nncn1C)C(=O)NCCC1=CCCCC1 (configuration not stated) | 5.26%
50 | CC1CCN(C(=O)COC(=O)c2cc(=O)[nH]c3ccccc23)CC1 | 3.71%
51 | O=C(Nc1cccnc1Cl)c1cc(-c2cccc(Cl)c2)on1 | 11.7%
52 | Cc1cccc(NC(=O)CSc2nc3[nH]ncc3c(=O)[nH]2)c1 | 10.4%
53 | NS(=O)(=O)c1cccc(NC(=O)COC(=O)c2cc([N+](=O)[O-])ccc2N2CCCC2)c1 | 14.8%
54 | COc1ccc(C(CNC(=O)c2cccc(NS(=O)(=O)c3ccc(C)c(F)c3)c2)N2CCCC2)cc1 (configuration not stated) | 6.44%
55 | CCCCCCSc1ccc(-c2nc3ccc(Cl)cn3c2NCc2ccccc2)cc1 | 12.3%
56 | Cc1cc(CO)nn1-c1ccc([N+](=O)[O-])cc1 | 46.5%
57 | CC(C)(C)NC(=O)Cn1cnc2cc([N+](=O)[O-])ccc2c1=O | 132% (active)
58 | NC(=S)N/N=C/c1ccc([N+](=O)[O-])cc1 | 50.9% (active)
59 | O=C(CCCCCN1C(=O)c2cccc3cccc(c23)C1=O)NCc1ccco1 | 9.93%
60 | O=C(NCC1CCCO1)c1cc(-c2ccccc2)nc2ccccc12 (configuration not stated) | -0.29%
61 | CCn1c(O)c(N=NC2=NC(=O)CS2)c2cc(C)ccc21 | 101% (active)
62 | CCN1C(=O)/C(=C2\SC(N3CCCCC3)=NC2=O)c2ccccc21 | 42.2% (active)
63 | O=C1N=C(N2CCCC2)S/C1=C\c1cccc(Br)c1 | 35.7%

Row | Compound | inhibition
64 | NS(=O)(=O)c1ccc(CCNC(=O)c2ccc([N+](=O)[O-])cc2[N+](=O)[O-])cc1 | 138% (active)
65 | O=C(N[C@H]1C/C=C\C(c2cccc(F)c2)N(Cc2ccccc2)C(=O)C1)OCC1c2ccccc2-c2ccccc21 (some centres not stated) | 5.38%
66 | O=C(CNC(=O)c1ccccc1F)OCC(=O)c1c[nH]c2ccccc12 | 3.49%
67 | CC(C)Cc1nnc(NC(=O)CCc2ccccc2)s1 | -12.6%
68 | C/C(N)=C(/C#N)C(=O)COC(=O)c1cc(-c2cccc(Br)c2)nc2ccccc12 | 44.3%
69 | CC[C@@H]1CCCCc2ccccc2[C@@H](C(=O)C[C@H](O)CC(C)=O)OC1=O | 5.92%
70 | C=CCNC(=O)c1ccc2c3n(nc2c1)-c1ccc(C)cc1CO3 | 75% (active)
71 | Cc1ccc(S(=O)(=O)N/N=C\c2cc3c(cc2[N+](=O)[O-])OCO3)cc1 | 29.4%
72 | CN(CCOc1ccc(Br)cc1)CC(=O)Nc1cccc(S(=O)(=O)NC2=NCCC2)c1 | 18.8%
73 | O=C(Cc1cccs1)NCc1cccc(C(F)(F)F)c1 | -2.11%
74 | Cc1ccc(NC(=O)CN2CCC(C(N)=O)CC2)cc1[N+](=O)[O-] | 50.4% (active)
75 | CC(=O)Nc1ccc(S(=O)(=O)Nc2ccc(N3CCCCC3)cc2)cc1 | 16.6%
76 | COc1ccc(C(=O)Nc2cc(S(=O)(=O)N3CCCC3)ccc2Cl)cc1 | 16.2%
77 | CCCC(CNC(=O)COC(=O)C1=NNC(=O)CC1)c1ccc(Cl)cc1Cl (configuration not stated) | 9.27%
78 | O=C1CSc2ccc(C(=O)NCc3ccccn3)cc2N1 | 3.47%
79 | O=C(COC(=O)c1ccccn1)NNC(=O)c1ccc(Br)cc1 | -0.24%
80 | COc1cccc(C(=O)NNC(=O)c2cccc(F)c2)c1 | -10.7%
81 | CC1CCCCC1NC(=O)Cn1cnc2c1c(=O)n(C)c(=O)n2C (configuration not stated) | 4.33%
82 | O=C(NCC1CC1)c1onc(CSc2ccccc2)c1C(=O)NCC1CC1 | 28.4%
